Data published in the supplement of paper PMC10338343.
± gives the standard deviation.

Tested on: MILI (PIWIL2) piRISC loaded with L1MC piRNA (26 nt)
Test: pre-steady-state target cleavage rate (min^-1); guide: L1MC piRNA 5'p-UAACUAAAUACUAUGCAAGCUGUAGG; MIWI and MILI are mouse PIWI proteins and EfPiwi is from a freshwater sponge; tags in brackets are library labels; higher = faster piRNA-guided slicing of the target
Summary of the method: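 Cleave-'n-Seq reactions paired 0.1 nM transcribed, DNA-blocked target RNA library with 1 nM active affinity-purified piRISC holding one synthetic guide, plus or minus 500 nM GTSF1 partner protein, in HEPES–potassium acetate buffer at 33 °C for 0–8 or 0–960 min. After sequencing of uncleaved targets and normalisation to depth and weakly complementary targets, the pre-steady-state cleavage rate was taken from a burst-and-steady-state fit. Three trials were pooled, and k3 was capped at 0.0001 min^-1.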

[1] = auxiliary factor: 500 nM mouse GTSF1
[2] = auxiliary factor: none (no GTSF1)

UCCUGGAUCAGCUUGCAUAGUUUAUAGUUA
pre-steady-state target cleavage rate [1]: 0.0204 ± 0.008
pre-steady-state target cleavage rate [2]: 0.00545 ± 0.0025

UCCUGGAUGUCGUUGCACAGUAUUUAGUUA
pre-steady-state target cleavage rate [1]: 0.0899 ± 0.011
pre-steady-state target cleavage rate [2]: 0.00642 ± 0.0028

UCCUGGAUGUCGAUGCAUAGUAUAUUAGUUA
pre-steady-state target cleavage rate [1]: 0.0713 ± 0.015
pre-steady-state target cleavage rate [2]: 0.00716 ± 0.0023

UCCUGGAUGUCCUUGCAUAGUAUUUAGUGA
pre-steady-state target cleavage rate [1]: 0.0966 ± 0.018
pre-steady-state target cleavage rate [2]: 0.00382 ± 0.0024

UCCUGGAUGUCGAAGCAUAGUAUUUUGUUA
pre-steady-state target cleavage rate [1]: 0.0221 ± 0.0061
pre-steady-state target cleavage rate [2]: 0.00241 ± 0.0023

UCCUGGUACAGCUUGCUAGUAUUUAGUUA
pre-steady-state target cleavage rate [1]: 0.0128 ± 0.0057
pre-steady-state target cleavage rate [2]: 0.00634 ± 0.002

UCCUCCUACGCUUGCAUAGUAUUUAGUUA
pre-steady-state target cleavage rate [1]: 0.301 ± 0.013
pre-steady-state target cleavage rate [2]: 0.0071 ± 0.0018

UCCUGGAUGUGCUUGCAUAGUAUUUAUGUUA
pre-steady-state target cleavage rate [1]: 0.109 ± 0.021
pre-steady-state target cleavage rate [2]: 0.0053 ± 0.0027

UCCUGGAUGUGCUAGCAUAGAAUUUAGUUA
pre-steady-state target cleavage rate [1]: 0.0105 ± 0.0042
pre-steady-state target cleavage rate [2]: 0.00267 ± 0.0022

UCCUGCUACAGCUAGCAUAGUAUUUAGUUA
pre-steady-state target cleavage rate [1]: 0.354 ± 0.027
pre-steady-state target cleavage rate [2]: 0.00624 ± 0.0029

UCCUGGAUGUGCAUGCAUAGUAUUUAGUAA
pre-steady-state target cleavage rate [1]: 0.121 ± 0.017
pre-steady-state target cleavage rate [2]: 0.00467 ± 0.0026

UCCUGGAUGUGCUUGCAAAGUAUUAAGUUA
pre-steady-state target cleavage rate [1]: 0.0349 ± 0.0076
pre-steady-state target cleavage rate [2]: 0.0052 ± 0.0026

UCCUGGAUGUCCAAGCAUAGUAUUUAGUUA
pre-steady-state target cleavage rate [1]: 0.0263 ± 0.0097
pre-steady-state target cleavage rate [2]: 0.00547 ± 0.0023

UCCUGGUACAGCAUGGAUAGUAUUUAGUUA
pre-steady-state target cleavage rate [1]: 0.197 ± 0.019
pre-steady-state target cleavage rate [2]: 0.0172 ± 0.0046

UCCUGGAUGUCGUUGCUUAGUAUUUUGUUA
pre-steady-state target cleavage rate [1]: 0.0541 ± 0.016
pre-steady-state target cleavage rate [2]: 0.00381 ± 0.0029

UCCUGGAUGAGCUUGCAGAGUAUUUAGUUA
pre-steady-state target cleavage rate [1]: 0.0869 ± 0.0095
pre-steady-state target cleavage rate [2]: 0.00792 ± 0.0024

UCCUGGAUGUCCUUGCAUAGUAAUUUAGUUA
pre-steady-state target cleavage rate [1]: 0.0401 ± 0.013
pre-steady-state target cleavage rate [2]: 0.00555 ± 0.0026

UCCUGGAUGUGCUUGCAUAGUAUCUUAGUUA
pre-steady-state target cleavage rate [1]: 0.135 ± 0.019
pre-steady-state target cleavage rate [2]: 0.0069 ± 0.0028

UCCUGGAUGUGGUUGCAUAGUAUUAAGUUA
pre-steady-state target cleavage rate [1]: 0.171 ± 0.048
pre-steady-state target cleavage rate [2]: 0.00678 ± 0.0029

UCCUGGAUGUGCAUGCAUACUAUUUAGUUA
pre-steady-state target cleavage rate [1]: 0.0253 ± 0.0066
pre-steady-state target cleavage rate [2]: 0.00586 ± 0.0023

UCCUGGAUGUGCUAGCAUAGUAAUUAGUUA
pre-steady-state target cleavage rate [1]: 0.0614 ± 0.011
pre-steady-state target cleavage rate [2]: 0.00598 ± 0.0021

UCCUGGAUGACCUUGCUUAGUAUUUAGUUA
pre-steady-state target cleavage rate [1]: 0.114 ± 0.019
pre-steady-state target cleavage rate [2]: 0.00599 ± 0.0028

UCCUGCUACAGCUUGCUAUGUAUUUAGUUA
pre-steady-state target cleavage rate [1]: 0.0638 ± 0.017
pre-steady-state target cleavage rate [2]: 0.00522 ± 0.0021

UCCUGGUACUGCUUGCAUAGUAUUUUGUUA
pre-steady-state target cleavage rate [1]: 0.0539 ± 0.019
pre-steady-state target cleavage rate [2]: 0.00457 ± 0.0034

UCCUGGAUGUGCUAGCAUAGUUUUUAGUUA
pre-steady-state target cleavage rate [1]: 0.0108 ± 0.0046
pre-steady-state target cleavage rate [2]: 0.00466 ± 0.0027

UCCUGGAUGUCCUAGCAUAGUAUAUAGUUA
pre-steady-state target cleavage rate [1]: 0.0912 ± 0.02
pre-steady-state target cleavage rate [2]: 0.00315 ± 0.0027

UCCUGGAUGUCGUUGCAUAGUAUUUAGUAA
pre-steady-state target cleavage rate [1]: 0.191 ± 0.03
pre-steady-state target cleavage rate [2]: 0.00351 ± 0.0029

UCCUGGAACAGCUAGCAUAGUUUUUAGUUA
pre-steady-state target cleavage rate [1]: 0.0448 ± 0.0092
pre-steady-state target cleavage rate [2]: 0.00311 ± 0.0024

UCCUGGAUGUCCUUGCUUAGUUUUUAGUUA
pre-steady-state target cleavage rate [1]: 0.0152 ± 0.0067
pre-steady-state target cleavage rate [2]: 0.00494 ± 0.0023

UCCUCACUACAGCUUGCAUAGUAUUUAGUUA
pre-steady-state target cleavage rate [1]: 0.259 ± 0.022
pre-steady-state target cleavage rate [2]: 0.00971 ± 0.0027

UCCUGGAUGUCCUUGCAUUGUAUAUAGUUA
pre-steady-state target cleavage rate [1]: 0.0803 ± 0.022
pre-steady-state target cleavage rate [2]: 0.00438 ± 0.0024
